Targets with a hit are over-represented here; the source holds about 7,900 in all. About 0.6% of all pairs of compound and target were hits. Values without a mark were called inactive.
Legend:
Assay in all cases: log2 fold change, soluble protein after heating vs DMSO (PISA); higher = thermal stabilisation; K562 cells, 10 uM, 30 min; active = over 0.2 and 3.5 SD of the protein, either way, in both replicates (recomputed)
IRAK-1-4 Inhibitor I = compound: C1COCCN1CCN2C3=CC=CC=C3N=C2NC(=O)C4=CC(=CC=C4)[N+](=O)[O-] [IRAK-1-4 Inhibitor I]
In short: (§1)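 K562 cells at 2×10^6 cells/mL were treated with 10 μM compound for 30 min. Aliquots were heated for 3 min across 48°C-58°C, pooled, and extracted in PBS with 0.5% NP-40 at 4°C; soluble protein was the supernatant after 21,000xg for 90 min. Soluble protein was quantified by TMTpro 16plex LC-MS/MS with channel sums equalised, and reported as log2 fold change in thermal stability against DMSO controls, with values from duplicates.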

ibrutinib = compound: C=CC(=O)N1CCC[C@@H](n2nc(-c3ccc(Oc4ccccc4)cc3)c3c(N)ncnc32)C1 [ibrutinib]
In short: as §1

[1] = compound: CC(=O)c1cnc2ccc(-c3cc(Cl)c(O)c(Cl)c3)nc2c1N[C@H]1CC[C@H](CN(C)C)CC1
In short: as §1

ralimetinib = compound: CC(C)(C)Cn1c(N)nc2ccc(-c3[nH]c(C(C)(C)C)nc3-c3ccc(F)cc3)nc21 [ralimetinib]
In short: as §1

[2] = compound: CC(C)(O)CC(=O)NCCn1ccc2ncnc(Nc3ccc(Oc4cccc(C(F)(F)F)c4)c(Cl)c3)c21
In short: as §1

[3] = compound: CC(C)C1=C2N=C(C=C(N2N=C1)NCC3=CC=CC=C3)NCCCCCCN
In short: as §1

[4] = compound: CC(C)C[C@@H](C=O)NC(=O)[C@H](CC(C)C)NC(=O)[C@H](CC(C)C)NC(=O)OCc1ccccc1
In short: as §1

pinometostat = compound: CC(C)N(C[C@H]1O[C@@H](n2cnc3c(N)ncnc32)[C@H](O)[C@@H]1O)[C@H]1C[C@@H](CCc2nc3cc(C(C)(C)C)ccc3[nH]2)C1 [pinometostat]
In short: as §1

[5] = compound: CC1=C(C(CC(=O)N1)C2=CC=C(C=C2)C(F)(F)F)C(=O)NC3=C(C=C4C(=C3)C=NN4)F
In short: as §1

[6] = compound: CC1=C(C2=C(C=C1)C(=O)C3=CC=CC=C3N2CCCN)C
In short: as §1

UniProt P15104, sequence (P15104 whole entry, looked up): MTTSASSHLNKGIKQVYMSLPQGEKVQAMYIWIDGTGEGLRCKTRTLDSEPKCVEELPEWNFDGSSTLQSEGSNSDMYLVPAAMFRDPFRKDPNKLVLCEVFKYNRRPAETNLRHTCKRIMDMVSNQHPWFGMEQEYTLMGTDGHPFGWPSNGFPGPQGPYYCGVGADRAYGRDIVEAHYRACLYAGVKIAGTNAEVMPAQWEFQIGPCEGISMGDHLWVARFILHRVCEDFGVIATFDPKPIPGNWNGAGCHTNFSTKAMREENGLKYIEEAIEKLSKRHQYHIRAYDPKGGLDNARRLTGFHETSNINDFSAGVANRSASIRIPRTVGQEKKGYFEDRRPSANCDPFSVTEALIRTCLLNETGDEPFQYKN
UniProt Q8WXD5, sequence (Q8WXD5 whole entry, looked up): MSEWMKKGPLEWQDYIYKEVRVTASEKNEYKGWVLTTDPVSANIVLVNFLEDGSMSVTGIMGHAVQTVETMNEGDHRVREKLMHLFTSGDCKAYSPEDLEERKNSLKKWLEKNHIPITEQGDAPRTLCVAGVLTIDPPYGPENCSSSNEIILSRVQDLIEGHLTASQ
UniProt P29083, sequence (P29083 whole entry, looked up): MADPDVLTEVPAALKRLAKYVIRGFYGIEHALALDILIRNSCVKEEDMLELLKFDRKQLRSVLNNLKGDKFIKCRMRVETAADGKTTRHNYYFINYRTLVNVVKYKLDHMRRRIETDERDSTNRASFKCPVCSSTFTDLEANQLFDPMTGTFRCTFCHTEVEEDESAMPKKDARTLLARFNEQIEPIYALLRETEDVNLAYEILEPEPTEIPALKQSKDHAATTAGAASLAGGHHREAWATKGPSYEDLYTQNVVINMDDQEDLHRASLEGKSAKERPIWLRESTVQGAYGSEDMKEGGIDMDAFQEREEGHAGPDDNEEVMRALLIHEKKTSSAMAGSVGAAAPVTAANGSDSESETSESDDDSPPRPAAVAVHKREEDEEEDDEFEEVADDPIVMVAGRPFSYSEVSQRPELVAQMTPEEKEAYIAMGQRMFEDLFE
UniProt P15586, sequence (P15586 whole entry, looked up): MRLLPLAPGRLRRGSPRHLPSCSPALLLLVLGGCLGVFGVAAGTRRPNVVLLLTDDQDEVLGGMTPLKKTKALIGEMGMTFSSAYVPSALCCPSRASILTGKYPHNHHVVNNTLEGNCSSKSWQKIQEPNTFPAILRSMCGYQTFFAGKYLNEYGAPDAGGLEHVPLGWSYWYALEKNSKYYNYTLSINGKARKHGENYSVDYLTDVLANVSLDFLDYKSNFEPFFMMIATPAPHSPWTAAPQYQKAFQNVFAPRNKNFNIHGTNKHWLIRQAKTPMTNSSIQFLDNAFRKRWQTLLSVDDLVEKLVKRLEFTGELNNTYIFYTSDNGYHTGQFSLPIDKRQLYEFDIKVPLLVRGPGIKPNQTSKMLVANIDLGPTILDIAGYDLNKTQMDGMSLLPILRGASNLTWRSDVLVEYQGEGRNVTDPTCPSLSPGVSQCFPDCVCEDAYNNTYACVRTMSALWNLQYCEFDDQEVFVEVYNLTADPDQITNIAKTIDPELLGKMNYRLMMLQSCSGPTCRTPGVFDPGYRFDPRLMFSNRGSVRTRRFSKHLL
UniProt Q8N9F7, sequence (Q8N9F7 whole entry, looked up): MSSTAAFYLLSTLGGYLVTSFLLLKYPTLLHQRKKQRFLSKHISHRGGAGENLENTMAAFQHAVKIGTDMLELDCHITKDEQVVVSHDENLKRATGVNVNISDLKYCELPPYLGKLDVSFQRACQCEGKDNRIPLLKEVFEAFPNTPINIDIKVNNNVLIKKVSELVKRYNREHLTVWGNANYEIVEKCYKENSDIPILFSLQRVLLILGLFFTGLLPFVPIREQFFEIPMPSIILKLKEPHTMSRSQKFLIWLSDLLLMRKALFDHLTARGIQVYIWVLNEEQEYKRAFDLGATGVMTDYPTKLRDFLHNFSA
UniProt P49840, sequence (P49840 whole entry, looked up): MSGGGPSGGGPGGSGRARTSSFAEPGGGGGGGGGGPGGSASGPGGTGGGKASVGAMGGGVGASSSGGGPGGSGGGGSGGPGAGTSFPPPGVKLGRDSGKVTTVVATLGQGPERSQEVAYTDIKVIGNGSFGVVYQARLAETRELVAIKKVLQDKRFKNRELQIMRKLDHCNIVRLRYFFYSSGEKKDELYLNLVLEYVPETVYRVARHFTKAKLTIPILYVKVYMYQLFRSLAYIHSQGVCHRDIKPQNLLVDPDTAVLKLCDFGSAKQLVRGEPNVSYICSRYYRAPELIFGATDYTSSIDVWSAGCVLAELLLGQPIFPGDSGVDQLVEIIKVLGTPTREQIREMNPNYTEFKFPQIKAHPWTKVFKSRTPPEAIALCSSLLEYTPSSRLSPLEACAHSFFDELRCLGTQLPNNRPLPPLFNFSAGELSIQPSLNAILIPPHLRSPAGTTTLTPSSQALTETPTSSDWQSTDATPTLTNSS
UniProt P06865, sequence (P06865 whole entry, looked up): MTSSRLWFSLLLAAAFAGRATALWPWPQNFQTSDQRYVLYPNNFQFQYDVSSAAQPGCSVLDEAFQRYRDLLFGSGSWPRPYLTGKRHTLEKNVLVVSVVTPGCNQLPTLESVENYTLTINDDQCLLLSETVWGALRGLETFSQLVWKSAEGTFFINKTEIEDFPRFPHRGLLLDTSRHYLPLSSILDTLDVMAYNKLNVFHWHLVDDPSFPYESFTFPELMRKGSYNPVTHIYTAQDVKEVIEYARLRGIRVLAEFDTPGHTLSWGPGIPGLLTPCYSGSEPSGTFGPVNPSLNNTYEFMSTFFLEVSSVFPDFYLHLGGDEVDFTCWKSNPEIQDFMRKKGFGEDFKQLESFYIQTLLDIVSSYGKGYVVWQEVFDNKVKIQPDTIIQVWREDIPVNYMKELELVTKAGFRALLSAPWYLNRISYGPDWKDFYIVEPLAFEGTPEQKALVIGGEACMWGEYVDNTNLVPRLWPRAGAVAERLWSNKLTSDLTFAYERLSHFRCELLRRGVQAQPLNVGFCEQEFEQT
UniProt Q8WUI4, sequence (Q8WUI4 whole entry, looked up): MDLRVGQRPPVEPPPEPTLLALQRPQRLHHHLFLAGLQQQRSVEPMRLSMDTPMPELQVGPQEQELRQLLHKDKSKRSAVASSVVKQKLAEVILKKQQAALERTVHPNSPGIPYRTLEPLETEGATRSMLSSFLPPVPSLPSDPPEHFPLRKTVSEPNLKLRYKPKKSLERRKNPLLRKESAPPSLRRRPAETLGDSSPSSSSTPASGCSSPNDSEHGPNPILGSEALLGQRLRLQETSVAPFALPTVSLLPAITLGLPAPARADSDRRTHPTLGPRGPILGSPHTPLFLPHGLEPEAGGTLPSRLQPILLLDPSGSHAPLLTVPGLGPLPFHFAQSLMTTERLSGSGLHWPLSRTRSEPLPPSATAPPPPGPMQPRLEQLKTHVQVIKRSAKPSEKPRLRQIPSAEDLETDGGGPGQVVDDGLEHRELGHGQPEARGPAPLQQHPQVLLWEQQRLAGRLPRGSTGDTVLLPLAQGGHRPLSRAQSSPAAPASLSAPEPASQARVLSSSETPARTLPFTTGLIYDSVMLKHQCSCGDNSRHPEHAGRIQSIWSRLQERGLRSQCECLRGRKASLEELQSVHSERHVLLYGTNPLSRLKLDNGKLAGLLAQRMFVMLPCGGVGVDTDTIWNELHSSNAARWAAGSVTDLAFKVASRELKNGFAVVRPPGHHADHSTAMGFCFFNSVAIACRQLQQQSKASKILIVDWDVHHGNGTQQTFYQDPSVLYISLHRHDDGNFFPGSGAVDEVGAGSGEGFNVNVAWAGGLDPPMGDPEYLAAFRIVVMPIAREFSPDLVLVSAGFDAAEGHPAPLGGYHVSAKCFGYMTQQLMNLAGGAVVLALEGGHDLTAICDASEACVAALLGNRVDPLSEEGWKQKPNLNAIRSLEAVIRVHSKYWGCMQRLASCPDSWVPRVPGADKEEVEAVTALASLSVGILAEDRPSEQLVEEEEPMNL
UniProt P0CL80, sequence (P0CL80 whole entry, looked up): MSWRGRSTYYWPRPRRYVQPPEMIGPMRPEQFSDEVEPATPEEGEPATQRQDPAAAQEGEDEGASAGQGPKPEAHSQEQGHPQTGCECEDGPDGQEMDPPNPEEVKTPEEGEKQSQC
UniProt P55084, sequence (P55084 whole entry, looked up): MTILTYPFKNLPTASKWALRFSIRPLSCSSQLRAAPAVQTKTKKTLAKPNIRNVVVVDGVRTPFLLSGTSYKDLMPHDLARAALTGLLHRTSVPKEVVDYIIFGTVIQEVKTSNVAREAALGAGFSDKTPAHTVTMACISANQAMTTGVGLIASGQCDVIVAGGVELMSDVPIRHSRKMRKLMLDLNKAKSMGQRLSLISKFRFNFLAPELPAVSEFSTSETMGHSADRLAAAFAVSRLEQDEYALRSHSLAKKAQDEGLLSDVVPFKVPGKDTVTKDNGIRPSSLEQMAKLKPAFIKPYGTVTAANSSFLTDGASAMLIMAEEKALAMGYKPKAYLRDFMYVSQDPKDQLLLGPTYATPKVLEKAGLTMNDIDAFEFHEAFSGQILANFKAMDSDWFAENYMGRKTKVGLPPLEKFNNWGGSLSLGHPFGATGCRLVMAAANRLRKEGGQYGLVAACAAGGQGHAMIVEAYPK
UniProt Q9H0R4, sequence (Q9H0R4 whole entry, looked up): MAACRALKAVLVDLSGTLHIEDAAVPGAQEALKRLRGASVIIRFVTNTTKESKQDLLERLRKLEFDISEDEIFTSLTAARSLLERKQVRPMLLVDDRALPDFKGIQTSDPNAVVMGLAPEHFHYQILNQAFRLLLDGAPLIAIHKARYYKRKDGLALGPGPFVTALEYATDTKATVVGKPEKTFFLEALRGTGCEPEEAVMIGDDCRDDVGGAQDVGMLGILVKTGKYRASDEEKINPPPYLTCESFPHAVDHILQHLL
UniProt Q9BUP3, sequence (Q9BUP3 whole entry, looked up): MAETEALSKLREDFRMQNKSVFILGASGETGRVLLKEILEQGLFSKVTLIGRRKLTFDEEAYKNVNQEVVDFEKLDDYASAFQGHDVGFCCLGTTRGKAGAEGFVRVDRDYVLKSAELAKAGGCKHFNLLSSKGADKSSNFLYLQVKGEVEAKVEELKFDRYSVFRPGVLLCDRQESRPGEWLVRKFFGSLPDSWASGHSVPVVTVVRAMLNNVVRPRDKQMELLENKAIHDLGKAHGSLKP

Target	log2 fold change (IRAK-1-4 Inhibitor I)	log2 fold change (ibrutinib)	log2 fold change [1]	log2 fold change (ralimetinib)	log2 fold change [2]	log2 fold change [3]	log2 fold change [4]	log2 fold change (pinometostat)	log2 fold change [5]	log2 fold change [6]
FUCA1 (UniProt P04066)	-0.003	0.018	-0.049	-0.067	0.056	-0.054	0.003	-0.03	-0.008	-0.199
GLUL (UniProt P15104)	0.054	0.009	-0.049	-0.02	0.018	0.058	-0.013	-0.021	0.105	-0.058
GCC2 (UniProt Q8IWJ2)	-0.046	-0.023	0.105	0.131	0	-0.075	0.111	0.198	0.085	-0.091
FBXO3 (UniProt Q9UK99)	0.038	-0.003	-0.008	0.171	0.021	-0.014	0.031	0	0.014	-0.047
GAGE12F (UniProt P0CL80)	0.045	0.025	0.037	-0.038	0.02	0.015	0.019	-0.06	0.004	0.128
HADHB (UniProt P55084)	-0.025	0.074	-0.326	0.068	-0.155	0.37	-0.106	-0.05	-0.147	0.104
HDGFL2 (UniProt Q7Z4V5)	0.01	-0.039	0.011	-0.019	0.041	-0.017	-0.022	-0.051	0.029	-0.709 (active)
HNRNPC isoform 2 (UniProt P07910)	-0.332	0.043	-0.365	0.106	0.195	-0.197	0.281	0.238	-0.01	-0.629
HTATIP2 isoform 3 (UniProt Q9BUP3)	0.007	0.003	-0.034	0.077	0.651 (active)	-0.182	-0.021	0.006	-0.017	0.025
HDAC7 isoform 5 (UniProt Q8WUI4)	0.094	-0.007	-0.561 (active)	-0.123	-0.031	0.108	0.036	0.035	0.029	0.065
GALC (UniProt P54803)	0.053	0.017	0.016	-0.012	0.041	-0.122	0.05	0.067	0.035	-0.003
HNRNPH1 (UniProt P31943)	-0.032	0.048	-0.176	-0.018	0	-0.427 (active)	0.131	0.031	0.011	-0.045
GSK3A (UniProt P49840)	0.099	0.011	0.303 (active)	-0.061	-0.107	0.011	-0.022	-0.031	0.011	0.022
FANCD2 isoform 1 (UniProt Q9BXW9)	-0.002	0.025	-0.155	-0.082	-0.029	-0.354 (active)	-0.266	0.062	0.002	-0.369 (active)
HRC (UniProt P23327)	0.002	0.003	0.041	-0.039	0.132	0.074	0.011	0.019	0.011	-0.033
HEXB (UniProt P07686)	0.06	0.004	0.003	-0.068	-0.004	-0.14	0.003	-0.025	-0.015	-0.03
GOPC (UniProt Q9HD26)	-0.119	-0.104	0.03	0.259	-0.04	0.046	0.083	0.174	-0.118	0.085
GLYR1 (UniProt Q49A26)	-0.067	-0.074	0.054	0.088	0.093	-0.057	0.09	0.111	-0.076	-0.016
GDPD1 (UniProt Q8N9F7)	0.02	-0.03	0.044	0.066	-0.03	0.04	0.03	-0.027	-0.005	-0.015
GEMIN6 (UniProt Q8WXD5)	0.035	0.021	0.016	0.188	-0.03	-0.012	-0.226	0.046	-0.004	0.03
GNL1 (UniProt P36915)	0.07	0.037	0.046	0.011	-0.063	-0.03	-0.014	-0.006	-0.037	-0.086
HIC2 (UniProt Q96JB3)	-0.073	0.123	0.024	0.218	0.065	-0.07	-0.03	0.143	0.015	0.088
GTF2E1 (UniProt P29083)	-0.048	-0.06	-0.051	-0.018	-0.178	-0.147	0.016	-0.046	0.003	-0.007
HMGCR isoform 3 (UniProt P04035)	0.037	-0.001	0.022	-0.005	-0.023	0.029	0.383 (active)	0.014	0.011	-0.044
HDHD2 (UniProt Q9H0R4)	0.007	-0.019	0.021	-0.006	-0.168	0.024	-0.037	-0.018	-0.025	0.003
HEXA (UniProt P06865)	0.013	0.004	0.018	-0.062	0.024	-0.179	0.032	-0.043	-0.003	-0.05
GNS (UniProt P15586)	0.023	-0.011	0.011	-0.04	0.065	-0.079	0.025	-0.025	-0.017	-0.01
